Assay outcomes deposited in PubChem by Johns Hopkins Ion Channel Center.
An excerpt weighted towards active compounds, which were near 1.6% of everything screened.
KCNQ2 block: blocks the rat KCNQ2 potassium channel; O88943; CHO-K1 KCNQ2, FluxOR thallium flux, 20 min; active compounds read low; B-score at 10 µM; 310,000 tested, 1.1% active;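 active = fluorescence ratio B-score at most minus 3 library SDs, with starting brightness B-score within 2 library SDs, cut at about -5.5 in these data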
Target sequence (O88943 whole entry, looked up): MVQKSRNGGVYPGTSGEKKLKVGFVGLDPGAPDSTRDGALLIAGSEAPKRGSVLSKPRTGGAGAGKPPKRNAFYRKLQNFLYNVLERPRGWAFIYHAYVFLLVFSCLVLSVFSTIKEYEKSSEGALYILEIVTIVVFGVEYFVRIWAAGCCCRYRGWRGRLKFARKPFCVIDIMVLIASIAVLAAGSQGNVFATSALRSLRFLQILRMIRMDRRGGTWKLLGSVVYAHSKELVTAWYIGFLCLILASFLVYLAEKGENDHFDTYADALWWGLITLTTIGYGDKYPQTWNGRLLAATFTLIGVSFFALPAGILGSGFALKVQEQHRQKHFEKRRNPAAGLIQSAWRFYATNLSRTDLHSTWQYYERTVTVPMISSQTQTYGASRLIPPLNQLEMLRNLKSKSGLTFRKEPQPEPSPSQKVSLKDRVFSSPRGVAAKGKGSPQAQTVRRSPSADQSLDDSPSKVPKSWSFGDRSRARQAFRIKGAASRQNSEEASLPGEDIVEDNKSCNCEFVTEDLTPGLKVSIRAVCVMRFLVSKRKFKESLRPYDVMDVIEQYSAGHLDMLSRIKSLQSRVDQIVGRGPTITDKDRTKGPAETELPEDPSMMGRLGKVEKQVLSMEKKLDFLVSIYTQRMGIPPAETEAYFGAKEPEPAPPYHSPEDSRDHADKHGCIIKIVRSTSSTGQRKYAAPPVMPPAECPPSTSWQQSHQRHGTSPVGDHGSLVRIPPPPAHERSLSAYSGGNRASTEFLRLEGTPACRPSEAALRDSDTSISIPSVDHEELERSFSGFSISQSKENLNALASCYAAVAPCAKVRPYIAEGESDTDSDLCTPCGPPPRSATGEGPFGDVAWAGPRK
KCNQ2 pot: potentiators of rat KCNQ2 potassium channel | B-score at 10 µM | 310,000 tested, 0.54% active | CHO-K1 KCNQ2, FluxOR thallium flux fluorescence; active compounds read high;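 active = fluorescence ratio B-score at least 3 SD of library B-scores, with initial fluorescence B-score within 3 of them, cut at about 5.3 in these data; same plate scores as AID 2156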;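 note: B-score of peak minus minimum over baseline fluorescence ratio after K+ and Tl+ stimulus; positive B-score means potentiation of KCNQ2 with more thallium influx and brighter signal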
KCNQ2 inh conf: confirmation of rat KCNQ2 potassium channel inhibitors. shares compounds with KCNQ2 block. KCNQ2-expressing cells, thallium flux, inhibition; active compounds read low. activity change, negative = inhibition, % at 10 µM. 1,000 tested, 57% active. AID 493025;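 note: 0% = vehicle wells and values are ratio percent relative to vehicle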
KCNQ1 spec: KCNQ2 inhibitor that also affects human KCNQ1 channel. activity change, negative = inhibition, % at 10 µM. 1,000 tested, 15% active. KCNQ1-expressing cells, FluxOR thallium flux fluorescence; active compounds read low. shares compounds with KCNQ2 block;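 active = activity change at least 3 SD of negative controls below their mean in both duplicate wells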;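 note: CHO cells stably transfected with KCNQ1 and depolarized by potassium stimulus; peak minus minimum fluorescence over baseline after thallium addition; 0% = vehicle negative control and -100% = blank without thallium stimulus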
CHO parental ctr: counter-screen for KCNQ2 inhibitors: effect in parental CHO cells | thallium flux counter-screen; active compounds read low | 1,000 tested, 14% active | AID 493029 | shares compounds with KCNQ2 block | activity change, % at 10 µM;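 note: 0% = vehicle negative controls with stimulus buffer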
KCNQ2 patch conf: confirmation of rat KCNQ2 potassium channel inhibitors. shares compounds with KCNQ2 block. KCNQ2-expressing cells, automated patch clamp current. calls only at 10 µM. 550 tested, 49% active. AID 588531
Active calls of the source: *; i = inactive; / = no result shown; + = active, no number. Unless noted, the rule behind the calls is not given here.

SMILES | KCNQ2 block | KCNQ2 pot | KCNQ2 inh conf | KCNQ1 spec | CHO parental ctr | others
c1ccc(CN(Cc2cccs2)C(c2cccs2)c2nnnn2C2CCCC2)cc1 (centres undefined) | -8.2* | -8.2 | i | i | i
Cc1ccccc1NC1=C(C(=O)c2ccccc2)N(C)S(=O)(=O)c2ccccc21 | -8.1* | -8.1 | -29%* | i | i | KCNQ2 patch conf=+
N#Cc1c(NC2CCCCC2)nc(-c2ccco2)c2c1CCCC2 | -7* | -7 | -34%* | i | i | KCNQ2 patch conf=i
CCNC(=S)/N=C(/Nc1ccc(OC)cc1)Nc1nc(C)cc(C)n1 | i | / | / | / | /
c1ccc(OCCCCN2CCCCC2)cc1 | i | / | / | / | /
CC1CCN(C(C(=O)Nc2ccc3c(c2)OCO3)c2ccccc2)CC1 (centres undefined) | -7* | -7 | i | i | i
Fc1cccc(CSc2ccc3nnc(-c4cccnc4)n3n2)c1 | i | 0.42 | / | / | /
COc1ccc(S(=O)(=O)NCC(c2ccc3c(c2)OCO3)N2CCN(c3ccccc3)CC2)cc1 (centres undefined) | i | / | / | / | /
COCCCNC(=O)c1ccc2c(c1)OCO2 | i | / | / | / | /
Cn1c(-c2ccccc2)cnc1NCc1ccccc1 | i | / | / | / | /
Cc1cccc(NC(=O)COc2ccccc2C(=O)NC(C)c2ccccc2)c1 (centres undefined) | i | / | / | / | /
COc1ccc(-c2nc3cc(C)ccn3c2NCc2ccc3c(c2)OCO3)cc1 | i | / | / | / | /
COc1ccc(/C(N)=N/OC(=O)CSc2ccc(C)cc2)cc1OC | -9.2* | -9.2 | i | i | i
O=C(COc1ccc2ccccc2c1)N1c2ccccc2Sc2ccccc21 | -8.9* | -8.9 | -28%* | i | i | KCNQ2 patch conf=i
COc1cc(/C=N/N=C(N)N)ccc1OCc1ccccc1Cl | -10* | -10 | -26%* | i | i | KCNQ2 patch conf=i
O=c1cc(O)c2c(=O)n(-c3ccccc3)c3c(c2o1)CCCCC3 | i | 1.3 | / | / | /
Cc1cccc(NC(=O)c2ccc(S(=O)(=O)N3CCCCC3)cc2)c1 | i | 1.6 | / | / | /
O=C(COC(=O)c1ccccc1C(=O)c1ccc(Cl)cc1)NCCc1ccccc1 | i | / | / | / | /
CCOC(=O)CNC(=O)c1ccc(Br)s1 | i | / | / | / | /
Cc1ccc(NC(=O)C[n+]2ccccc2)cc1C | i | 0.86 | / | / | /
Cc1cccc(OCc2nnc(SCC(=O)N3c4ccccc4CCc4ccccc43)o2)c1 | -7.3* | -7.3 | i | i | i
CN(Cc1c(C(=O)N2CCc3ccccc3C2)nc2ccc(Cl)cn12)C(C1CC1)C1CC1 | -7.9* | -7.9 | -24%* | i | i | KCNQ2 patch conf=+
CC1(C)CC(Nc2ccc(Nc3ccccc3)cc2)CC(C)(C)N1 | i | / | / | / | /
C=CCNC(=O)c1c(CSc2ccc(Cl)cc2)noc1C(=O)NCc1ccccc1 | i | / | / | / | /
O=C(NCCc1ccccc1)c1oc2ccccc2c1COc1ccccc1 | -9* | -9 | -24%* | i | i | KCNQ2 patch conf=i
SMILES | KCNQ2 block | KCNQ2 pot | KCNQ2 inh conf | KCNQ1 spec | CHO parental ctr | others
CCOC(=O)CNC(=O)N1CCCC(C(=O)c2ccccc2SC)C1 (centres undefined) | i | 0.5 | / | / | /
Cc1cc(NC2CCCCC2)nc(NCc2ccccc2)n1 | -8.3* | -8.3 | i | i | i
CSc1nnc(N2C(=O)C(O)=C(C(=O)c3ccc(C)o3)C2c2ccc(C)cc2)s1 (centres undefined) | i | / | / | / | /
CCC(C)NC(=O)C1(O)c2ccccc2NC(=O)N1c1ccc(C)c(C)c1 (centres undefined) | i | 0.59 | / | / | /
COc1cccc(NC(=O)C(NCC2CCCCC2)c2ccccc2)c1 (centres undefined) | -10* | -10 | -28%* | i | i | KCNQ2 patch conf=+
O=C(c1cn(-c2ccccc2)nc1-c1ccccc1)n1nnc2ccccc21 | i | / | / | / | /
CCCOc1ccc(NC(=O)CC2C(=O)N(c3ccc(OCC)cc3)C(=S)N2C2CC2)cc1 (centres undefined) | i | 0.35 | / | / | /
COc1ccc(OC)c(NC(=O)C2=C(C)NC(=O)NC2c2cccs2)c1 (centres undefined) | i | 0.21 | / | / | /
Cc1cc(OC(=O)c2ccccc2Br)c([N+](=O)[O-])c(=O)[nH]1 | i | 0.14 | / | / | /
O=C(CSc1ccc(-c2cccc([N+](=O)[O-])c2)nn1)NC1CCCC1 | i | / | / | / | /
Clc1ccccc1Cc1noc(CN2CCN(c3cnccn3)CC2)n1 | i | / | / | / | /
Cc1ccc(Sc2c(C)nn(C(=O)c3cccc(S(=O)(=O)N4CCOCC4)c3)c2C)cc1 | -9* | -9 | -33%* | i | i | KCNQ2 patch conf=i
NC1=NC[C@@H](Cc2ccc(O)cc2)N1CCC12CC3CC(CC(C3)C1)C2 | i | 0.44 | / | / | /
CCOc1c(CNc2nnnn2C)cccc1OC | i | 0.08 | / | / | /
Cc1sc2ncnc(N3CCC(C(=O)Nc4ccccc4C(C)(C)C)CC3)c2c1C | i | / | / | / | /
COc1ccc2c(C)cc(SCc3c(C)noc3C)nc2c1 | -10* | -10 | i | i | i
O=C(CN1C(=O)CSc2ccccc21)N/N=C/c1ccco1 | i | / | / | / | /
CN(c1ccccc1C(=O)Nc1cccc(Br)c1)S(=O)(=O)c1ccccc1 | -6.7* | -6.7 | i | i | i
CCCOC(=O)C1C2C=CC(C3CC23)C1C(=O)OCC(=O)c1ccccc1 (centres undefined) | -9.4* | -9.4 | i | i | i
CCCCCOC(=O)CC(C(=O)OCCCCC)N1CCCCC1 (centres undefined) | -9.2* | -9.2 | -34%* | -32%* | -30%* | KCNQ2 patch conf=i
CCc1cccc2c1Sc1ccccc1CC2N1CCNCC1 (centres undefined) | i | / | / | / | /
O=C1OCC(c2ccc(Cl)s2)=C1c1ccccc1[N+](=O)[O-] | i | / | / | / | /
Cc1cc(NC(=O)Nc2ccccc2)n(C(C)(C)C)n1 | i | / | / | / | /
COc1cccc(C(=O)Nc2cccc(C(=O)NCC(C)C)c2)c1 | -6.7* | -6.7 | i | i | i
O=C(COc1ccc2ccccc2c1Br)N1CCCC1 | i | 2.3 | / | / | /
SMILES | KCNQ2 block | KCNQ2 pot | KCNQ2 inh conf | KCNQ1 spec | CHO parental ctr | others
S=C(NCc1cccnc1)Nc1ccc(Oc2ccccc2)cc1 | i | 0.02 | / | / | /
O=C(Cc1ccc(S(=O)(=O)N2CCOCC2)s1)NCCc1ccc(F)cc1 | i | / | / | / | /
COc1ccccc1NS(=O)(=O)c1ccc(NC(=O)c2[nH]nc(OC)c2[N+](=O)[O-])cc1 | i | / | / | / | /
O=C1CCN(CCc2ccccc2)CCN1[C@H](CSc1ccccc1)c1ccccc1 | i | / | / | / | /
CCOC(=O)c1c(NC(=O)CS(=O)(=O)c2cn(CC)c3ccccc23)sc2c1CCCCC2 | -7* | -7 | -25%* | i | i | KCNQ2 patch conf=+
COc1cc(C(=O)Nc2ccccc2N2CCCCC2)cc(OC)c1OC | -7.4* | -7.4 | -39%* | -28%* | i | KCNQ2 patch conf=+
COc1ccc(CN(C(=O)c2ccco2)c2ccc(C)c(C)c2)cc1 | -6.7* | -6.7 | i | i | i
Cc1cc(C)c(S(=O)(=O)NC2CC(C)(C)NC(C)(C)C2)cc1Br | i | / | / | / | /
